The text below walks through data of PubChem BioAssay (NCI).

Assay in all cases: NCI-60 one-dose screen, 48 h (100 = growth as untreated, 0 = no growth, -100 = all killed)
The subject of one assay is NCI-H23 lung. The settings on record: 10 µM unless noted.
Another assay has as its system NCI-H226 lung. The settings on record: 10 µM unless noted.
The subject of a further assay is NCI-H322M lung. The conditions noted are these: 10 µM unless noted.
The next assay has as its system HOP-62 NSCLC. The settings on record: 10 µM unless noted.
Another assay has as its system NCI-H460 lung. The settings on record: 10 µM unless noted.
The subject of the next assay is HOP-92 NSCLC. The settings on record: 10 µM.
For the next assay, the system named is NCI-H522 lung. The conditions noted are these: 10 µM unless noted.
The subject of another assay is 786-0 renal. The settings on record: 10 µM unless noted.
Another assay deals with COLO 205 colon. The conditions noted are these: 10 µM unless noted.
The test system of the next assay is DU-145 prostate. The settings on record: 10 µM unless noted.
The test system of another assay is K-562 leukemia. The settings on record: 10 µM unless noted.
The next assay deals with MALME-3M melanoma. The settings on record: 10 µM unless noted.
For another assay, the system named is MDA-MB-231 breast. The settings on record: 10 µM unless noted.
The next assay deals with RXF 393 renal. The conditions noted are these: 10 µM unless noted.
The test system of a further assay is SF-268 CNS. The conditions noted are these: 10 µM unless noted.
The subject of the next assay is SF-295 CNS. The settings on record: 10 µM unless noted.
Another assay has as its system SF-539 CNS. The conditions noted are these: 10 µM unless noted.
The next assay has as its system UACC-257 melanoma. The settings on record: 10 µM unless noted.
In the next assay the test system is A549/ATCC NSCLC. The conditions noted are these: 10 µM unless noted.

About 83,000 compounds went through this panel and 20% of them were active in at least one assay; those are over-represented in the sample as a whole.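 In brief: 96-well plates, 48 h treatment, single concentration, percent growth endpoint.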 Unmarked numbers belong to inactive results. The source made the active and inactive calls. How the source made its calls: active means growth percent below 10; inactive means the rest.

Turning to `CCCCNNC(=O)c1ccc(-c2cccc(F)c2F)cc1`, the growth in the assay with NCI-H23 lung was 38.1%; in the assay on NCI-H226 lung it was 39.5%; in the assay on NCI-H322M lung, 42.4%; with HOP-62 NSCLC it was 28.5%; in the assay with NCI-H460 lung, 30%; in the assay on HOP-92 NSCLC it was -3.72% (active). Besides, the growth was 4.69% (active) with NCI-H522 lung; 50.8% in the assay on 786-0 renal; 4.96% (active) in the assay with COLO 205 colon; 28.9% with DU-145 prostate; 21.8% with K-562 leukemia; 9.92% (active) in the assay on MALME-3M melanoma. Besides, the growth in the assay with MDA-MB-231 breast is 51.3%; in the assay with RXF 393 renal, -34% (active); in the assay with SF-268 CNS it was 55.6%; in the assay with SF-295 CNS, 28.2%; with SF-539 CNS, 40.8%; with UACC-257 melanoma, 23.5%.
For the compound `CCN(CC)c1ccc2c(c1)Oc1nc(N)c(C#N)c(N)c1C2Sc1ccc(F)cc1` (stereo not drawn), the growth in the assay on NCI-H23 lung is -82.3% (active); with NCI-H226 lung, -84.8% (active); with NCI-H322M lung, -84.8% (active); in the assay on HOP-62 NSCLC it was -15% (active); with NCI-H460 lung, -69.8% (active); with HOP-92 NSCLC, -36.7% (active). Moreover, the growth in the assay with NCI-H522 lung is -48.7% (active); in the assay on A549/ATCC NSCLC, -39.6% (active); in the assay on 786-0 renal it was -83.8% (active); in the assay with COLO 205 colon it was -58.5% (active); in the assay with DU-145 prostate, -94.2% (active); with K-562 leukemia, 2.27% (active). Moreover, the growth in the assay on MALME-3M melanoma was -45.6% (active); in the assay on MDA-MB-231 breast it was -86% (active); with SF-268 CNS, -44.7% (active); in the assay on SF-295 CNS, -91.4% (active); in the assay on SF-539 CNS, -96.1% (active); in the assay on UACC-257 melanoma, -16.9% (active).
On to `C=CCn1c(-c2nc3ccc(C(=C(C#N)C#N)c4ccccc4)cc3[nH]2)cc2cc(Br)ccc21`, for which the growth with NCI-H23 lung was 46.9%; in the assay on NCI-H226 lung, 66.4%; in the assay with NCI-H322M lung it was 70.6%; in the assay on HOP-62 NSCLC, 59.5%; with NCI-H460 lung, 42.2%; with HOP-92 NSCLC it was 63%. The growth in the assay on NCI-H522 lung was 60.2%; with 786-0 renal, 59.2%; with COLO 205 colon, 65.3%; in the assay on DU-145 prostate, 72.4%; in the assay with K-562 leukemia, 23.7%; in the assay with MALME-3M melanoma, 84.1%. The growth in the assay on MDA-MB-231 breast was 58.3%; in the assay with SF-268 CNS, 62.9%; in the assay with SF-295 CNS, 43.1%; in the assay with SF-539 CNS, 65.3%; in the assay with UACC-257 melanoma, 70.9%.
As for `Cc1ccc(-c2nn(-c3ccccc3)cc2/C=C/C(=O)c2ccc(NC(=O)CCCCCCC(=O)NO)cc2)cc1`, the growth is 93.6% in the assay with NCI-H23 lung; 95.8% in the assay with NCI-H226 lung; 83.9% in the assay with NCI-H322M lung; 86.4% in the assay on HOP-62 NSCLC; 68.1% in the assay with NCI-H460 lung; 96.4% with HOP-92 NSCLC. The growth in the assay with NCI-H522 lung was 40.4%; in the assay on 786-0 renal, 56.8%; in the assay on COLO 205 colon, 96.2%; with DU-145 prostate it was 79.1%; in the assay on K-562 leukemia, 43.2%; with MALME-3M melanoma it was 122%. Besides, the growth is 78.6% in the assay on MDA-MB-231 breast; -2.12% (active) in the assay with RXF 393 renal; 81.8% in the assay with SF-268 CNS; 88% in the assay with SF-295 CNS; 82.5% with SF-539 CNS; 82.3% in the assay with UACC-257 melanoma.
For the compound `COc1ccc(NC(=O)Nc2ccc3c(ccn3C(=O)c3cccc(F)c3)c2)cc1`, the growth in the assay on NCI-H23 lung is 72.5%; in the assay with NCI-H226 lung it was 69.2%; in the assay on NCI-H322M lung it was 95.1%; in the assay on HOP-62 NSCLC, 91%; in the assay with NCI-H460 lung, 31.7%; with HOP-92 NSCLC, 71.6%. Besides, the growth in the assay with NCI-H522 lung is 78.6%; in the assay with A549/ATCC NSCLC it was 53.9%; in the assay with 786-0 renal, 58.2%; in the assay with COLO 205 colon, 104%; with DU-145 prostate it was 84.5%; in the assay on K-562 leukemia it was 86.1%. Besides, the growth is 34.2% in the assay on MALME-3M melanoma; 78.6% with MDA-MB-231 breast; 85.3% in the assay with SF-268 CNS; 90.4% in the assay on SF-295 CNS; 52% in the assay with SF-539 CNS; 84.2% with UACC-257 melanoma.
On to `COc1ccc(/C=N/NC(=O)c2cn(C3CC3)c3c(OC)c(N4CC5CCCNC5C4)c(F)cc3c2=O)cc1` (stereo not drawn), for which the growth is 85.7% in the assay with NCI-H23 lung; 99% in the assay on NCI-H226 lung; 89.7% in the assay with NCI-H322M lung; 101% with HOP-62 NSCLC; 92% with NCI-H460 lung; 74.5% with HOP-92 NSCLC. Also, the growth was 102% in the assay on NCI-H522 lung; 98.5% with A549/ATCC NSCLC; 84.2% in the assay on 786-0 renal; 95.1% in the assay with COLO 205 colon; 93.6% in the assay on DU-145 prostate; 7.92% (active) in the assay with K-562 leukemia. The growth with MALME-3M melanoma is 90.4%; in the assay on MDA-MB-231 breast it was 81.1%; in the assay with SF-268 CNS, 83.6%; in the assay with SF-295 CNS, 103%; with SF-539 CNS, 35.5%; in the assay on UACC-257 melanoma it was 106%.
Regarding `O=C1[C@@H]2Cc3c([nH]c4ccccc34)[C@H](c3c(Cl)cccc3Cl)N2C(=O)CN1C1CCN(CC2CCCCC2)CC1`, the growth in the assay with NCI-H23 lung is 91.3%; in the assay on NCI-H226 lung it was 85.9%; with NCI-H322M lung, 83.5%; with HOP-62 NSCLC it was 104%; with NCI-H460 lung it was 12.7%; in the assay with HOP-92 NSCLC it was 64.8%. Moreover, the growth is 24.1% in the assay with NCI-H522 lung; 64.4% in the assay on A549/ATCC NSCLC; 46.6% with 786-0 renal; 96.2% in the assay with COLO 205 colon; 34.4% in the assay with DU-145 prostate; 1.73% (active) with K-562 leukemia. In addition, the growth in the assay with MALME-3M melanoma was 80.6%; in the assay on MDA-MB-231 breast it was 50%; in the assay with SF-268 CNS it was 75.2%; with SF-295 CNS, 105%; in the assay with SF-539 CNS, 68.8%; in the assay on UACC-257 melanoma, 91.4%.
`COc1cc2c(cc1OC)C(Sc1ccc(F)cc1)c1c(nc(N)c(C#N)c1N)O2` (stereo not drawn): the growth in the assay on NCI-H23 lung is -83.1% (active); with NCI-H226 lung, -29.4% (active); in the assay on NCI-H322M lung, -74.8% (active); in the assay with HOP-62 NSCLC it was 10.5%; in the assay on NCI-H460 lung, -60.7% (active); in the assay on HOP-92 NSCLC, -29.4% (active). Further, the growth with NCI-H522 lung is -37.7% (active); in the assay on 786-0 renal, -72.3% (active); in the assay with COLO 205 colon it was -45.3% (active); in the assay with DU-145 prostate, -93.3% (active); in the assay on K-562 leukemia, 8.27% (active); in the assay with MALME-3M melanoma it was -75.1% (active). Moreover, the growth in the assay on MDA-MB-231 breast is -79% (active); with SF-268 CNS it was -38.3% (active); in the assay with SF-295 CNS, -74.8% (active); in the assay with SF-539 CNS, -90.6% (active); in the assay with UACC-257 melanoma it was -25% (active).
For the compound `Nc1cc(F)ccc1NC(=O)c1ccc(NC(=O)C/C=C/c2cccnc2)cc1`, the growth was 62.5% in the assay with NCI-H23 lung; 70.8% in the assay with NCI-H226 lung; 67% in the assay with NCI-H322M lung; 48.7% in the assay on HOP-62 NSCLC; 56.8% in the assay with NCI-H460 lung; 25.2% in the assay on HOP-92 NSCLC. Further, the growth in the assay on NCI-H522 lung is 15.2%; with 786-0 renal it was 72.6%; with COLO 205 colon, 21.2%; in the assay with DU-145 prostate it was 23.7%; in the assay on K-562 leukemia it was 26%; with MALME-3M melanoma it was 47.6%. The growth in the assay on MDA-MB-231 breast is 57.2%; in the assay with RXF 393 renal it was 87.1%; with SF-268 CNS, 53.7%; in the assay on SF-295 CNS, 41.6%; with SF-539 CNS it was 11.9%; in the assay with UACC-257 melanoma, 55.8%.
On to `NS(=O)(=O)c1ccc(Nc2nc(Nc3ccccc3)nc3nnc(SCC(=O)NC4CCCCC4)n23)cc1`, for which the growth in the assay on NCI-H23 lung is 109%; in the assay with NCI-H226 lung it was 100%; in the assay on NCI-H322M lung, 104%; in the assay on HOP-62 NSCLC it was 103%; with NCI-H460 lung, 106%; with HOP-92 NSCLC, 105%. Moreover, the growth is 92.1% in the assay with NCI-H522 lung; 103% in the assay on 786-0 renal; 110% with COLO 205 colon; 106% with DU-145 prostate; 94.1% with K-562 leukemia; 101% in the assay with MALME-3M melanoma. Besides, the growth with MDA-MB-231 breast was 95%; with RXF 393 renal, 126%; with SF-268 CNS, 106%; in the assay with SF-295 CNS it was 105%; in the assay with SF-539 CNS it was 96.1%; in the assay on UACC-257 melanoma it was 104%.
